In publication PMC4336329 (PLoS ONE, 2015):
Screen size: about 310,000 compounds; about 14,000 (4.5%) showed an effect of 50% or more. Effects have a minus sign here. The sample as a whole holds a higher share of strong results than the screen did.

Target: human ether-à-go-go-related gene (hERG) potassium channel (human, UniProt Q12809)
Experiment: primary screen, population patch clamp on CHO cells stably expressing hERG; higher = less effect of the substance
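Note: peak tail current of the secondary pulse compared with the same well before compound.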

human ether-à-go-go-related gene (hERG) potassium channel, sequence (Q12809 whole entry, looked up): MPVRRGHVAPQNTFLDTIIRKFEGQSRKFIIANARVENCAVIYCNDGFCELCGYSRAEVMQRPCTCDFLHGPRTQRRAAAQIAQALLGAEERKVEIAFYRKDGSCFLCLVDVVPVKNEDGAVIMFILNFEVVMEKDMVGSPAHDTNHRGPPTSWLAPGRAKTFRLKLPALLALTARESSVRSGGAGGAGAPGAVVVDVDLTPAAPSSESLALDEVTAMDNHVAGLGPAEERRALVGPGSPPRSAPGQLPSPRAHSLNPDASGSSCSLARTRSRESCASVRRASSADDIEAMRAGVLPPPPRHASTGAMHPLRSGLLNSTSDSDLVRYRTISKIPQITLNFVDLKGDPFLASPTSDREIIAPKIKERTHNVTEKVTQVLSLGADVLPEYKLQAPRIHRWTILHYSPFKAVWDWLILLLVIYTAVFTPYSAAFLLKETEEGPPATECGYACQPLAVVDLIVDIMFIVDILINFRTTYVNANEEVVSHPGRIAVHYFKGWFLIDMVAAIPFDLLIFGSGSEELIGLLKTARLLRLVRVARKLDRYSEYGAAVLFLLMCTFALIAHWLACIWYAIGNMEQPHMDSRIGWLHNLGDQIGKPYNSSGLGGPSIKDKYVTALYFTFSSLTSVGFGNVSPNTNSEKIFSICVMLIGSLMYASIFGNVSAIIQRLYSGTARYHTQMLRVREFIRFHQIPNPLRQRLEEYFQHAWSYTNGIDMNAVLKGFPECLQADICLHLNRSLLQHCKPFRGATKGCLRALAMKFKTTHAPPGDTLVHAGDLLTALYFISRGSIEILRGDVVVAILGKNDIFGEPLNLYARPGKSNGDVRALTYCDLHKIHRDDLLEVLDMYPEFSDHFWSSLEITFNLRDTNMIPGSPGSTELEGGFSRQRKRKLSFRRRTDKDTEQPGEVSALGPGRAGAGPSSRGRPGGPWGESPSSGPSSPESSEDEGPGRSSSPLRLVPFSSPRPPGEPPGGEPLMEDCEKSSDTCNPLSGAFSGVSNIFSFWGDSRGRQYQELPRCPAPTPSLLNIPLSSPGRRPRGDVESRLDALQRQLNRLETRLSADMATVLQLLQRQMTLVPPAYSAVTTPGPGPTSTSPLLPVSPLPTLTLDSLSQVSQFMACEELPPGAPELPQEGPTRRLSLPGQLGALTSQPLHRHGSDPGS

Row | SMILES | hERG current change (%, negative = inhibition) at 10uM
1 | Clc1ccc(N=C2SCC3CCCCN23)cc1 (stereo not shown) | -18.3%
2 | CCOC(=O)c1[nH]c2ccccc2c1NC(=O)CN(C)C | 7.08%
3 | CC(=O)Nc1ccc(S(=O)(=O)N2CCN(Cc3cccs3)CC2)cc1.O=C(O)C(=O)O | -7.69%
4 | CCn1c(CNc2ccc(Cl)cc2)nnc1SCC(=O)OC1CCCCC1 | -37%
5 | O=C(CN1N=C(c2ccccc2)CCC1=O)NCc1ccco1 | 0.243%
6 | CCn1c(SC/C=C/c2ccccc2)nnc1-c1cccs1 | -66.3%
7 | Cc1cc([N+](=O)[O-])nn1CC(=O)Nc1cnc2ccccc2c1 | -81.1%
8 | CC(C)[C@H](NC(=O)c1ccc(F)cc1)C(=O)N(C)Cc1cccs1 | -13.8%
9 | COc1cccc(CNC(=O)CN2C(=O)COc3ccc(S(=O)(=O)N4CCCCCC4)cc32)c1 | 24.8%
10 | COn1c(-c2ccc(Cl)cc2)nc2ccc(Cl)cc21 | -4.56%
11 | CCC(CC)C(=O)N1N=C(c2ccc(NS(C)(=O)=O)cc2)CC1c1ccc(C)cc1 (stereo not shown) | -7.85%
12 | Cc1cc(C)n2cc(CSc3nnnn3C)nc2n1 | 2.06%
13 | CCOC(=O)C1(Cc2cccc(OC)c2)CCN(Cc2cnc(C)s2)CC1 | -12.2%
14 | CC(CN1CCN(C/C=C/c2ccccc2)CC1)c1ccccc1.O=C(O)C(=O)O (stereo not shown) | -59.6%
15 | COC(=O)C1=C(C(=O)OC)[C@@H]2N(C)c3ccc(OC)cc3[C@@]23C[C@@H](C(=O)OC)N(C(=O)c2cccs2)C3=N1 | -68.3%
16 | CC1=C(C#N)C(NC(=O)C2CC2)(C(F)(F)F)C(=O)N1 (stereo not shown) | -2.06%
17 | O=C(NCN1C(=O)C2C3C=CC(C3)C2C1=O)Nc1ccccn1 (stereo not shown) | 9.67%
18 | CC1CN(CCCOc2ccc([N+](=O)[O-])cc2)CC(C)O1.O=C(O)C(=O)O (stereo not shown) | -71.6%
19 | COc1ccc(CNC(=O)C(C)n2nc(C)c3c(C)n(-c4ccccc4)nc3c2=O)c(OC)c1 (stereo not shown) | -8.08%
20 | CCOC(=O)c1ccc(NC(=O)Cn2cc3c(n2)CCC(C)C3)cc1 (stereo not shown) | -4.16%
21 | COc1cccc(-n2c(SCC(=O)NC3CCCC3)nnc2-c2ccco2)c1 | -73.7%
22 | O=C(NCCCN1CCN(c2ccc(F)cc2)CC1)NC12CC3CC(CC(C3)C1)C2 | -73.2%
23 | CC1(C)CC(=O)C2=C(C1)OC(N)=C(C#N)C21CCN(C(=O)OCc2ccccc2)CC1 | -2.49%
24 | COc1ccc(S(=O)(=O)N2CCC(C(=O)NCCC(=O)NCc3ccncc3)CC2)cc1 | 11%
25 | COc1ccccc1CNC(=O)c1cccc(S(=O)(=O)N(C)c2ccccc2)c1 | -23.5%
26 | Fc1ccc(-c2nc3c(-c4ccccc4)cnn3cc2CCN2CCOCC2)cc1 | -15.2%
27 | CN1C[C@@H]2C(c3ccccc3)C3(c4ccccc4)CC2(C3)[C@H]1c1ccccc1 (stereo partly shown) | -25.7%
28 | O=C(Nc1cccc(-c2cccc(F)c2)c1)C1CCN(Cc2ccco2)CC1 | -67.5%

Row | SMILES | hERG current change (%, negative = inhibition) at 10uM
29 | CCCn1c(N2CCN(Cc3cccc(C)c3)CC2)nc2c1c(=O)[nH]c(=O)n2C | -53%
30 | Cc1cc(Cl)ccc1C(=O)C1CCCN(C(=O)c2cnn(C(C)C)c2)C1 (stereo not shown) | -17.7%
31 | Cc1ccc(S(=O)(=O)Nc2cc(C(=O)N3CCOCC3)ccc2N2CCCCC2)cc1 | -20.5%
32 | Cn1c(=O)c2c(SCC(=O)N3CCOCC3)nc(-c3ccccc3F)nc2n(C)c1=O | -8.27%
33 | O=S(=O)(c1ccc(Oc2ccc(Cl)cc2)c(S(=O)(=O)N2CCCCC2)c1)N1CCCCC1 | -10.1%
34 | CC(C)CNc1nc(S(=O)(=O)c2ccccc2)c(Cl)s1 | -11.5%
35 | OCCC1CN(Cc2cnc(N3CCCC3)s2)CCN1C1CCCC1 (stereo not shown) | -7.38%
36 | CC(=O)Nc1sc2c(c1CN1CCN(C)CC1)CCCC2 | -1.92%
37 | COc1ccccc1NC(=O)N1CCC(NC(=O)C2CCCCC2)CC1 | 5.27%
38 | CN1CCN(CC(C)(C)NS(=O)(=O)c2ccc(Cl)cc2)CC1 | -20.4%
39 | Cc1cc(N)n(C2CCN(C)CC2)n1 | 1.99%
40 | CCCn1c2ccccc2c2cnn(CC(=O)NCCCN3CCCCC3)c(=O)c21 | -53.4%
41 | CCOC(=O)N1CCN(c2cc(N3CCOCC3)c(F)cc2[N+](=O)[O-])CC1 | -18.2%
42 | O=C(CN1CCCCCC1)Nc1ccccc1.O=C(O)C(=O)O | 10.8%
43 | CCOCCCNC(=O)c1c(C)c(C(=O)OCC)n(C)c1C | 15.3%
44 | Cc1ccccc1C(=O)NC1CCN(Cc2nnnn2CCc2ccccc2)CC1 | -8.14%
45 | CN(C)c1ccc(NC(=O)N2CCOCC2)cc1 | -3.34%
46 | Cc1cc(=O)c2cc(Br)ccc2[nH]1 | 8.12%
47 | CN1CCN(c2ccc(NC(=O)c3ccc4c(c3)OCO4)cc2)CC1 | -38.3%
48 | COc1cc(CNCCc2ccccc2F)ccc1OCc1ccc(Cl)nc1.Cl | -49.5%
49 | CCN(Cc1ccccc1)C(=O)C1CCN(C/C(C)=C/c2ccccc2)CC1.O=C(O)C(=O)O | -70.4%
50 | COC(=O)c1sccc1NC(=O)CN1CCN(c2ccc(F)cc2)CC1 | 6.89%
51 | C=CCN(c1ccc(C(=O)NCCCn2ccnc2)cc1)S(C)(=O)=O | 12.3%
52 | Cc1c(C(=O)N2CCN(c3ccccn3)CC2)oc2ccccc12 | -28%
53 | COC(=O)C1=C(C(=O)OC)[C@@H]2N(C)c3ccccc3[C@@]23C[C@@H](C(=O)OC)N(C(=O)COCc2ccccc2)C3=N1 | -9.16%
54 | OCC1(CCc2ccccc2)CCN(C/C=C/c2ccccc2)CC1 | -80.9%
55 | COCC(=O)N1CCc2ccc(NC(=O)c3ccc(C(F)(F)F)cc3)cc2C1 | -38.3%
